Assay [1] is described as follows: Nuclear factor erythroid 2-related factor 2/antioxidant responsive element (Nrf2/ARE) small molecule agonists: qHTS cell viability counter screen in human keratinocytes (AID 1919968; active means well fitted cell-killing curve with a large enough effect in the repeat runs; further: nearly all actives have a fitted effect of over 55% in size). In short, it runs like this: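 Parallel cytotoxicity read: KeratinoSens HaCaT cells, compound treatment 23 h, viability by CellTiter-Fluor fluorescence 1 h post-reagent.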
Assay [2] can be described thus: Nuclear factor erythroid 2-related factor 2/antioxidant responsive element (Nrf2/ARE) small molecule agonists: luciferase reporter gene qHTS assay in human keratinocytes (AID 1919969). Further: nearly all actives have a fitted effect of over 35% in size. Further: potency means the concentration at half of the fitted maximal effect.
Assay [3] has as its target Gonadotropin-releasing hormone receptor (Homo sapiens) (UniProt P30968). As to the kind of experiment: Human gonadotropin-releasing hormone receptor (GnRHR) small molecule agonists, calcium flux assay in GnRHR-HEK293 cells (AID 1920063). Further: nearly all actives have a fitted effect of over 35% in size. In short, it runs like this: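 Calcium flux, agonist mode, human GnRHR stably integrated in HEK293; dye 1 h at 37 C before compound; Ex/Em=480/540 kinetic read, 3 min; 15 concentrations, triplicate.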

Assay [4] in a line: G protein-coupled receptor (GPCR) small molecule agonists, calcium flux assay: HEK293 wild type cell line counter screen (AID 1920065). In short, it runs like this:
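Non-specific calcium responders were flagged by adding DMSO-dissolved compounds to dye-loaded cells and reading 480/540 nm fluorescence each second for 3 min; ATP served as positive control.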

A short description of assay [5]: p53 small molecule agonists, cell-based qHTS assay with human liver microsomes (AID 1963577).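 Further: p53 response element beta-lactamase reporter cells with liver microsomes plus NADPH.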 In short, it runs like this:
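With metabolic activation: human liver microsomes (0.5 mg/mL final) plus NADPH (0.5 mg/mL final) added alongside compounds to p53RE-bla cells; 16 h 37 C exposure; beta-lactamase read by LiveBLAzer fluorescence.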

A short description of assay [6]: p53 small molecule agonists, cell-based qHTS assay with rat liver microsomes (AID 1963578). In short, it runs like this: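 Metabolic activation by rat liver microsomes and NADPH, each 0.5 mg/mL final, added right after compounds to p53RE-bla reporter cells (4,000/well, plated 5 h earlier). 16 h at 37 C, then LiveBLAzer substrate for 2 h at room temperature in the dark; fluorescence read-out.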

Assay [7] is described as follows: p53 small molecule agonists, cell-based qHTS assay with human liver microsomes: qHTS cell viability counter screen (AID 1963579). Further: nearly all actives have a fitted effect of over 45% in size. In short, it runs like this: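 Metabolic activation used human liver microsomes and NADPH, both 0.5 mg/mL final, over 16 hours at 37 C on p53RE-bla cells (4,000/well). Cytotoxicity measured by CellTiter-Glo luminescence, 30 min at room temperature.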

Assay [8] in a line: p53 small molecule agonists, cell-based qHTS assay with rat liver microsomes: qHTS cell viability counter screen (AID 1963580). Further: nearly all actives have a fitted effect of over 45% in size. In short, it runs like this: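 Cytotoxicity counter screen: intracellular ATP measured by CellTiter-Glo luminescence in the same wells as the beta-lactamase reporter read, on HCT-116 p53RE-bla cells exposed 16 h at 37 C to compounds with rat liver microsomes and NADPH, each 0.5 mg/mL final.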

Assay [9] is described as follows: p53 small molecule agonists, cell-based qHTS assay: qHTS cell viability counter screen (AID 1963581). Further: nearly all actives have a fitted effect of over 45% in size. In short, it runs like this:
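Multiplexed with the reporter read, a CellTiter-Glo step (30 min, room temperature) gauges ATP-based viability of HCT-116 p53RE-bla cells after 16 h compound incubation at 37 C.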

Assay [10] in a line: p53 small molecule agonists, cell-based qHTS assay (AID 1963582; active means well fitted activation curve with a large enough effect in the signal ratio in the repeat runs, not every such curve was filed as active; the % refers to the signal ratio). In short, it runs like this:
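Beta-lactamase reporter cells (p53RE-bla) treated with compounds for 16 h at 37 C; FRET substrate, 2 h, room temperature; fluorescence intensity.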

Assay [11] concerns the target 5-hydroxytryptamine receptor 2A (Homo sapiens) (UniProt P28223). The assay can be described thus: 5-hydroxytryptamine receptor 2A (HTR2A) small molecule antagonists, cell-based qHTS assay (AID 1963586). Further: nearly all actives have a fitted effect of over 45% in size. Further: potency means the concentration at half of the fitted maximal effect. In short, it runs like this: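 CHO cells stably expressing human HTR2A were plated for 18 h at 37 C, then loaded with calcium dye for 1 h. Compounds were preincubated 5 min at room temperature before DOI (4 nM solution) was added. Kinetic fluorescence was read for 3 min.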

The target in assay [12] is Muscarinic acetylcholine receptor M1 (Homo sapiens) (UniProt P11229). As to the kind of experiment: Cholinergic receptor muscarinic 1 (CHRM1) small molecule antagonists, cell-based qHTS assay (AID 1963588). Further: nearly all actives have a fitted effect of over 40% in size. In short, it runs like this: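 Compounds were tested at 15 concentrations in three independent runs. Dye-loaded CHRM1-CHO cells were exposed 5 min at room temperature before stimulation by acetylcholine added at 50nM. Intracellular calcium was read kinetically on FDSS for 3 min.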

Assay [13] has the same target. The assay can be described thus: Cholinergic receptor muscarinic 1 (CHRM1) small molecule agonists, cell-based qHTS assay (AID 1963589). Further: nearly all actives have a fitted effect of over 35% in size. In short, it runs like this:
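qHTS, 15-point titration, 3 independent runs: compounds pin-transferred onto dye-loaded CHRM1-CHO cells (human M1), calcium fluorescence followed every second to detect agonism.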

Assay [14] can be described thus: cAMP Responsive Elements (CRE) small molecule agonists, cell-based qHTS assay (AID 1963590). In short, it runs like this: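 Quantitative HTS for CRE agonists: HEK 293T CRE-bla cells, overnight plating, 3 h compound incubation at 37 C/5% CO2, then 2 h room-temperature LiveBLAzer B/G FRET substrate loading.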
The nature of assay [15]: cAMP Responsive Elements (CRE) small molecule antagonists, cell-based qHTS assay (AID 1963591; active means well fitted inhibition curve with a large enough effect in the signal ratio in the repeat runs, not every such curve was filed as active; the % refers to the signal ratio). In short, it runs like this: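 Fluorescence intensity from cleaved LiveBLAzer B/G substrate (2 h, room temperature) quantified CRE-bla activity in HEK 293T cells exposed 3 h to compound with 0.25 uM final NKH477.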
Assay [16] has as its target Beta-2 adrenergic receptor (Homo sapiens) (UniProt P07550). The assay can be described thus: Adrenergic beta2 receptor (ADRB2) small molecule antagonists, cell-based qHTS assay (AID 1963592). Further: series mostly up to about 92 µM; nearly all actives have a fitted effect of over 50% in size. In short, it runs like this:
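Assay format: CHO-ADRB2 cells, 18-20hr seeding at 37C/5% CO2, then compound plus 1nM isoproterenol agonist mix for 0.5hr RT. Homogeneous time-resolved fluorescence cAMP detection after 1hr, expressed as 665/615 nm ratio.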

In assay [17] the target is D(2) dopamine receptor (Homo sapiens) (UniProt P14416). The assay can be described thus: Dopamine D2 receptor (DRD2) small molecule agonists, cell-based qHTS assay (AID 1963594). Further: nearly all actives have a fitted effect of over 35% in size. In short, it runs like this: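 HEK293 cells stably expressing human DRD2, pre-treated with PDE inhibitor Ro20-1724 (0.1 mM final) and compound 10 min at room temperature, then stimulated with NKH477 (200nM […]) for 30 min. cAMP read by HTRF (665/620 nm).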

The target is the same in assay [18]. As to the kind of experiment: Dopamine D2 receptor (DRD2) small molecule antagonists, cell-based qHTS assay (AID 1963595; active means well fitted inhibition curve with a large enough effect in the signal ratio in the repeat runs, with a control signal flat; the % refers to the signal ratio). In short, it runs like this: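 Readout: HTRF cAMP, cAMP-d2 competing with cellular cAMP for anti-cAMP cryptate, read after 1 h. Cells: DRD2-HEK293. Conditions: 0.1 mM Ro20-1724, 12 nM quinpirole, 200 nM NKH477, 30 min RT.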
Assay [19] deals with 5-hydroxytryptamine receptor 2A (Homo sapiens) (UniProt P28223). The assay can be described thus: 5-hydroxytryptamine receptor 2A (HTR2A) small molecule agonists, cell-based qHTS assay (AID 1963587). Further: nearly all actives have a fitted effect of over 30% in size. In short, it runs like this:
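CHO cells stably expressing human HTR2A, plated 18 h, loaded with calcium dye 1 h at 37 C. Agonist mode: compounds added and intracellular calcium fluorescence recorded kinetically for 2 min at 1 sec intervals.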

The target of assay [20] is Beta-2 adrenergic receptor (Homo sapiens) (UniProt P07550). As to the kind of experiment: Adrenergic beta2 receptor (ADRB2) small molecule agonists, cell-based qHTS assay (AID 1963593).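 Further: CHO cells stably overexpressing human ADRB2.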 In short, it runs like this: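 CHO cells stably over-expressing ADRB2 were plated overnight at 37C, then dosed with compounds plus a stimulation mix containing 100uM IBMX and 25uM Ro-20-1724 for 0.5hr at room temperature. cAMP was measured by HTRF competition, 1hr.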

Where “and” joins values, the source holds several entries; their conditions need not be identical. Identical values can stand only once. Inconclusive results are not listed. Some structures have more than one record in an assay (separate samples or runs), and their calls can disagree. Calls of active or inactive are those of the source. Unless noted, the call rests on the fitted dose curve.

Drawing on PubChem BioAssay (Tox21), this text covers Potency for eight compounds.

5-hydroxytryptamine receptor 2A (Homo sapiens), sequence (P28223 whole entry, looked up): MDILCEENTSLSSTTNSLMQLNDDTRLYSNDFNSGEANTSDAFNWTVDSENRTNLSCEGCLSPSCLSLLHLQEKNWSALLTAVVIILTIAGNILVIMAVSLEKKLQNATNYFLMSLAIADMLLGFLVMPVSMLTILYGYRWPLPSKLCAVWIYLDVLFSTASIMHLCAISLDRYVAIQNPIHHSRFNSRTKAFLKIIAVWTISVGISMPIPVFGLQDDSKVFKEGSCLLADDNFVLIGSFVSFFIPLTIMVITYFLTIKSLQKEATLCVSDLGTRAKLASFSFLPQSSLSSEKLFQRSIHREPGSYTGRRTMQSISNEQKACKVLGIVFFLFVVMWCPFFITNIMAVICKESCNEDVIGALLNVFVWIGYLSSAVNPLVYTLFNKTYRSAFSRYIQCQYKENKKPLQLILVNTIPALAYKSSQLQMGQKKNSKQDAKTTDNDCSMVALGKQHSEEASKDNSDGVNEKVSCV
Gonadotropin-releasing hormone receptor (Homo sapiens), sequence (P30968 whole entry, looked up): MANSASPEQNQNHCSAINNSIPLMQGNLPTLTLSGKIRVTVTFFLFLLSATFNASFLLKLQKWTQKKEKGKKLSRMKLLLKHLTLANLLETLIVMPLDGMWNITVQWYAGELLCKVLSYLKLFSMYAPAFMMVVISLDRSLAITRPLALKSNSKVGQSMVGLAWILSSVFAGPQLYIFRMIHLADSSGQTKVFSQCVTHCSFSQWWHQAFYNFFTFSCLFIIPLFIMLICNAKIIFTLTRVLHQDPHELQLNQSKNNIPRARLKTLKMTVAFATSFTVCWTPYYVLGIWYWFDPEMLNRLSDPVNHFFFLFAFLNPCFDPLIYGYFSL
D(2) dopamine receptor (Homo sapiens), sequence (P14416 whole entry, looked up): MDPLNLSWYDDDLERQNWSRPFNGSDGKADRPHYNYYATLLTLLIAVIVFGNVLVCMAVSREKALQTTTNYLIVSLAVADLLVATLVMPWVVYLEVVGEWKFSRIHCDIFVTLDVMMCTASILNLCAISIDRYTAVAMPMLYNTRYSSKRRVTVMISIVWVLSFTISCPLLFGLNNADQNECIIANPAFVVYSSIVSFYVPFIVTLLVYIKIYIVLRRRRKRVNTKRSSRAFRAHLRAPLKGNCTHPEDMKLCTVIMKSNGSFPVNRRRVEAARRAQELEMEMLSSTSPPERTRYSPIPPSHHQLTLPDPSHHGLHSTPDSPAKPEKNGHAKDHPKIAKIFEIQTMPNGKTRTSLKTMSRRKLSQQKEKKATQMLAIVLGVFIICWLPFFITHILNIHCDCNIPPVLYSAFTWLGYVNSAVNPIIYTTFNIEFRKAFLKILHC
Muscarinic acetylcholine receptor M1 (Homo sapiens), sequence (P11229 whole entry, looked up): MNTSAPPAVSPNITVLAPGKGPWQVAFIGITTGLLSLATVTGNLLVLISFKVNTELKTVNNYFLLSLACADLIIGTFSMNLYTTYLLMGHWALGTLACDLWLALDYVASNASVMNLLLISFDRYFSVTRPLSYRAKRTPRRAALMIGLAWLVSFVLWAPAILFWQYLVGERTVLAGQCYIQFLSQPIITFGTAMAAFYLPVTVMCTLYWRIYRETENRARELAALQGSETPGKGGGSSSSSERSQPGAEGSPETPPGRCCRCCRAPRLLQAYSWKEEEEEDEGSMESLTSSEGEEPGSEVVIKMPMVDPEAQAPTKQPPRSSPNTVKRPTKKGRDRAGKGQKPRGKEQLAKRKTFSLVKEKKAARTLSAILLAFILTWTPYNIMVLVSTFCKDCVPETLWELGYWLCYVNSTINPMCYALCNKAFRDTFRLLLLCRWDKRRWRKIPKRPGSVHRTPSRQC
Beta-2 adrenergic receptor (Homo sapiens), sequence (P07550 whole entry, looked up): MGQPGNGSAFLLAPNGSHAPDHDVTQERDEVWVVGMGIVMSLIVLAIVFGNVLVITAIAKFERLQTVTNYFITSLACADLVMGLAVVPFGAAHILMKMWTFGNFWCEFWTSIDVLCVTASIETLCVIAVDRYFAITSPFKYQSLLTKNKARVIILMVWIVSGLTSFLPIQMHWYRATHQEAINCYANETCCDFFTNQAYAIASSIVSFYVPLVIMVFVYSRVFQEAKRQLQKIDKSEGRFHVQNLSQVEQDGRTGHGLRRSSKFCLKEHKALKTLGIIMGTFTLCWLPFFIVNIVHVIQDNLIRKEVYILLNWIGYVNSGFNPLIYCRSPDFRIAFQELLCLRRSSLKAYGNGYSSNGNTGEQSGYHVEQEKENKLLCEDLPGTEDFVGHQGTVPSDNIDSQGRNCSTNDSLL

Regarding `CC1(C)C(C=C(Cl)Cl)C1C(=O)OCc1cccc(Oc2ccccc2)c1` (stereo not given), the Potency entry in [1], in assay [2], in [3], in assay [4], in assay [5] and in [6] was “inactive” throughout. The Potency result in assay [7], in [8], in assay [9], in assay [10], in assay [11] and in assay [12] was “inactive” each time. For the same compound, the Potency result in assay [13], in assay [14], in [15], in assay [16], in assay [17] and in assay [18] was “inactive” throughout.

Consider `COc1ccc(-c2coc3cc(O)cc(O)c3c2=O)cc1`, for which the Potency entry in [1], in assay [2], in assay [3], in assay [4], in assay [5] and in assay [6] was “inactive” each time. In addition, the Potency result in [7], in assay [9], in assay [10], in assay [19], in assay [12] and in assay [13] was “inactive” throughout. Further, the Potency entry in assay [18] is “inactive”. The Potency entry in assay [11] is “inactive and 33.4 µM (active)”.

For the compound `Cc1ccc(O)c([N+](=O)[O-])c1`, the Potency result in assay [1], in assay [2], in assay [3], in [4], in assay [5] and in [6] was “inactive” in each case. Further, the Potency result in assay [8], in assay [9], in [19], in assay [12], in assay [13] and in [14] was “inactive” in each case. The Potency result in [15], in assay [16], in assay [20] and in [17] was “inactive” throughout.

Turning to `CCC(CO)CO`, the Potency result in assay [1], in assay [2], in [3], in assay [4], in assay [5] and in [6] was “inactive” each time. Besides, the Potency result in assay [7], in assay [9], in [10], in assay [11], in [19] and in assay [12] was “inactive” each time. Further, the Potency result in assay [13], in assay [14] and in assay [17] was “inactive” in each case.

As for `CCCCCCCCN(C)C`, the Potency entry in assay [1], in assay [2], in assay [3], in [4], in [5] and in [7] was “inactive” in each case. For the same compound, the Potency entry in assay [8], in assay [9], in assay [10], in assay [11], in assay [19] and in assay [12] was “inactive” in each case. In addition, the Potency entry in [13], in assay [14], in assay [15], in assay [16], in assay [20] and in assay [17] was “inactive” throughout. The Potency result in assay [18] is “inactive”.

Consider `CC(=O)N(CC(O)CO)c1c(I)c(C(=O)NCC(O)CO)c(I)c(C(=O)NCC(O)CO)c1I` (stereo not given), for which the Potency result in assay [1], in assay [2], in assay [3], in assay [4], in assay [5] and in [6] was “inactive” each time. The Potency entry in assay [7], in assay [8], in [10], in assay [11], in [19] and in assay [12] was “inactive” each time. Besides, the Potency entry in [13], in assay [14], in [15], in assay [16], in assay [20] and in assay [17] was “inactive” throughout.

Turning to `CC(=O)CC/C=C(\C)CC/C=C(\C)CC/C=C(\C)CCC=C(C)C`, the Potency entry in assay [1], in [3], in assay [4], in assay [5], in [6] and in assay [8] was “inactive” in each case. The Potency entry in assay [9], in assay [10], in assay [11], in assay [19], in [13] and in assay [14] was “inactive” throughout. Moreover, the Potency entry in assay [15], in assay [16], in [17] and in assay [18] was “inactive” throughout. Moreover, the Potency in assay [2] was 26.6 µM (active).

Turning to `COc1cccc(OC)c1C(=O)N[C@@H]1C(=O)N2[C@@H]1SC(C)(C)[C@@H]2C(=O)O`, the Potency entry in assay [1], in assay [2], in [3], in [4], in assay [5] and in [6] was “inactive” each time. Besides, the Potency entry in [8], in assay [9], in assay [10], in [11], in assay [19] and in [13] was “inactive” each time. Moreover, the Potency result in assay [14], in [15], in assay [16], in assay [20], in assay [17] and in assay [18] was “inactive” throughout.
